# PLCb3 inh = blocks human PLC-beta3 enzyme activity; Q01970; Purified PLC-beta3, fluorogenic substrate, fluorescence; inhibition, % at 12.2 µM; 370,000 compounds, 0.18% hits; AID 720704; in the data active means inhibition above about 11%
# MBD2 DNA inh = blocks human MBD2 binding to methylated DNA; inhibition, % at 4.4 µM; AID 686964; 370,000 compounds, 0.31% hits; TR-FRET, MBD2 binding to methylated oligonucleotide; in the data active means inhibition above about 13%
# LEDGF integ inh = blocks HIV-1 LEDGF/p75-dependent DNA integration | TR-FRET IN-LEDGF/p75 DNA integration, Eu/Cy5 | inhibition, % at 3.7 µM | 370,000 compounds, 0.64% hits;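 active means inhibition above the screen-wide mean plus 3 SD, cut at about 13% in these data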;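 further: signal is the Cy5 over europium emission ratio at 671 and 618 nm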
# UHRF1 binding = human UHRF1 methylated DNA binding inhibitors; 370,000 compounds, 0.75% hits; inhibition, % at 4.4 µM; UHRF1 binding to methylated oligo, TR-FRET; AID 687016; Q96T88; in the data active means inhibition above about 21%;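 further: UHRF1 SRA domain binding a hemimethylated CpG hairpin DNA probe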
# Target sequence (Q96T88 whole entry, looked up, the tested form may be a part): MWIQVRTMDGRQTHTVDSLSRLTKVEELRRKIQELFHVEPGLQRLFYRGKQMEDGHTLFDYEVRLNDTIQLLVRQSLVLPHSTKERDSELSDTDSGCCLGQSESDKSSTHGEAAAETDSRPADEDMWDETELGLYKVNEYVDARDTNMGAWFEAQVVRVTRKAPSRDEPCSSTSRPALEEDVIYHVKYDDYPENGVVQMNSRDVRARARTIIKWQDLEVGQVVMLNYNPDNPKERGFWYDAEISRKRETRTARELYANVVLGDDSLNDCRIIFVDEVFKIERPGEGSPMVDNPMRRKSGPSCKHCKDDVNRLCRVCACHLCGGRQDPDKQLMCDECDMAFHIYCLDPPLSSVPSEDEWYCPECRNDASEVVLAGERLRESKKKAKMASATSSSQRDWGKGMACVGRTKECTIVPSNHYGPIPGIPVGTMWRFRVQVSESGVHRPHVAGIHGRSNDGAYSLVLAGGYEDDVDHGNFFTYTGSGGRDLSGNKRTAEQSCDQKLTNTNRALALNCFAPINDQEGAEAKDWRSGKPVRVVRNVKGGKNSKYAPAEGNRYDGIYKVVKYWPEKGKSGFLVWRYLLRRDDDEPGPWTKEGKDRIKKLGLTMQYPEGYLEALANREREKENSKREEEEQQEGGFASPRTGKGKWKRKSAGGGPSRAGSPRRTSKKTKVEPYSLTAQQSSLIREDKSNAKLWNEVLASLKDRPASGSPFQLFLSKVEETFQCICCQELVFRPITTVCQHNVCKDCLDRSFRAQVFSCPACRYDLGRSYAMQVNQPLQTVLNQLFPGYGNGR
# PLCg1 inh = inhibitors of human phospholipase C gamma1; inhibition, % at 12.2 µM; purified PLC-gamma1, fluorogenic substrate, fluorescence; 370,000 compounds, 0.84% hits
# PLCgamma1 ctr = counter-screen for PLC-beta3 inhibitors: inhibitors of human PLC-gamma1. inhibition, % at 12.3 µM. AID 743258. shares compounds with PLCg1 inh. 3,300 compounds, 3.1% hits. purified PLC-gamma1, fluorogenic substrate, fluorescence
# PLCbeta3 conf = human PLC-beta3 inhibition, confirmation | AID 743261 | purified PLC-beta3, fluorogenic substrate fluorescence | inhibition, % at 12.3 µM | shares compounds with PLCg1 inh | 3,300 compounds, 1% hits; in the data active means inhibition above about 11%
# A number is an active result; 0 = inactive; - = not tested or not shown. In the library only some 2.3% were active in any assay of this set; here they are far more common. Unless noted, no stated cut-off is given here; in the data, active means inhibition above about 9.5%; inactive means the rest.
SMILES,PLCb3 inh,MBD2 DNA inh,LEDGF integ inh,UHRF1 binding,PLCg1 inh,PLCgamma1 ctr,PLCbeta3 conf
Cc1ccccc1OCCCc1c(C)n[nH]c1C,0,0,0,0,9.8,0,0
O=[N+]([O-])c1ccccc1S(=O)(=O)N1CCC(c2cn3ccccc3n2)CC1,0,0,0,0,0,-,-
COC(=O)NCc1ccc(Cl)c(Cl)c1,0,0,0,0,12,0,0
COc1ccc([C@H]2OC(=O)C[C@@H]2C(=O)N2CCCCC2)cc1OC,0,0,0,0,0,-,-
O=C(CCn1c(=S)oc2ccccc21)NC1CCCCCCC1,0,0,0,0,10.0,0,0
CC(=O)NC1c2ccccc2C(=O)N1Cc1ccccc1 (centres undefined),0,0,0,0,11,0,0
COC(=O)[C@H](Cc1ccccc1)NC(=O)[C@H]1C[C@@]2(N3CCCC3)c3ccccc3N(C(=O)OC(C)(C)C)[C@H]2N1C(=O)OC(C)(C)C,0,0,0,0,0,-,-
COc1cccc(NC(=O)COc2nc3ccccc3nc2C)c1,0,0,0,0,0,-,-
COc1cccc(NC(=O)NC2CCCCN(Cc3ccc(C)cc3)C2=O)c1 (centres undefined),0,0,0,0,0,-,-
COc1ccc(C(CNC(=O)c2cc3ccccc3o2)N2CCCC2)cc1 (centres undefined),0,0,0,0,11,0,0
c1ccc2c(-c3ccc4nncn4c3)cncc2c1,0,0,0,0,0,-,-
CC(NC(C)c1ccccc1Cl)C(=O)Nc1cccc(S(=O)(=O)N2CCCCC2)c1 (centres undefined),0,0,0,0,9.8,0,0
COc1ccc(C(=O)N2CCN(C3CCC(c4ccccc4)CC3)CC2)cc1OC (centres undefined),0,0,0,0,15,0,0
CCOC(=O)CC[C@H]1CC[C@]2(CCCN(Cc3ccccc3)C2)O1,0,0,0,0,0,-,-
Cc1ccc2c(c1)C1CS(=O)(=O)N(CCc3ccccc3)C(=O)N1C2 (centres undefined),0,0,0,0,0,-,-
Cn1ncc2nc[nH]c(=O)c21,0,0,0,0,10.5,0,0
O=C(NNC(=O)C1CCN(S(=O)(=O)c2ccc(Cl)cc2)CC1)c1ccccc1,0,0,0,0,0,-,-
COc1ccc(OCc2ccc(C(=O)O)cc2)cc1,0,0,0,0,9.9,0,0
COCC1CN(CCc2ccc(F)cc2)S(=O)(=O)c2c(OCCN3C(=O)[C@@H]4[C@H](C3=O)[C@@H]3C=C[C@H]4C3)cccc2O1 (some centres undefined),0,0,0,0,0,-,-
COc1ccc(Cn2nnnc2C(C(C)C)N(Cc2ccco2)Cc2cccs2)cc1 (centres undefined),13.6,0,0,0,13.7,0,0
CCOC(=O)Cc1csc(SCC(=O)Nc2cccc(Cl)c2)n1,0,0,0,0,14,0,0
CCOc1ccccc1OCCCC(=O)Nc1nc2ccccc2[nH]1,12.7,0,0,0,0,0,0
CCOC(=O)c1cc(-c2csc(Nc3c(C)cc(C)cc3C)n2)on1,0,0,0,0,9.8,0,0
Cc1ccc(NC(=O)COc2cccc3ccc(C)nc23)c(Br)c1,0,0,0,0,12.6,0,0
O=C(NCc1ccccc1F)C1C2C=CC3(CN(Cc4ccccc4)C(=O)C13)O2 (centres undefined),0,0,0,0,0,-,-
SMILES,PLCb3 inh,MBD2 DNA inh,LEDGF integ inh,UHRF1 binding,PLCg1 inh,PLCgamma1 ctr,PLCbeta3 conf
O=C(Nn1cnnc1)C1Cc2ccccc2CN1S(=O)(=O)c1ccc(F)cc1 (centres undefined),0,0,0,0,10,0,0
O=C(CCNC(=O)c1ccccc1Cl)Nc1ccc2c(c1)OCO2,0,0,0,0,11,0,0
O=C(Cc1ccc([N+](=O)[O-])cc1)Oc1ccccc1,0,0,0,0,9.7,0,0
CC(C)(C)N1Cc2nnn(CC3CCCCC3)c2-c2ccccc2S1(=O)=O,0,0,0,0,0,-,-
COc1ccc(/C(O)=C2\C(=O)C(=O)N(Cc3ccco3)C2c2cc(OC)ccc2OC)cc1 (centres undefined),0,0,0,0,0,-,-
COc1ccc(C[N+]2=C(N)NC3=C(C)Cn4c(=O)n(-c5ccccc5)c(=O)n4C3C2)c(OC)c1 (centres undefined),0,0,0,0,0,-,-
CN(C(=O)COC(=O)C1CCN(S(=O)(=O)c2ccc3c(c2)OCCO3)CC1)C1CCS(=O)(=O)C1 (centres undefined),0,0,0,0,14,0,0
CSCC[C@H](NC(=O)COc1ccc(Cl)cc1)C(=O)N1CCC2(CC1)NCCc1[nH]cnc12,0,0,0,0,11,0,0
Cc1ccc(N(C(=O)CCC(=O)Nc2cc(C)on2)C(C(=O)NC2CCCC2)c2ccncc2)cc1 (centres undefined),0,0,0,0,10,0,0
Cc1ccc2nc(SCC(=O)NC3CCS(=O)(=O)C3)[nH]c2c1 (centres undefined),0,0,0,0,0,-,-
COc1ccc(NC(=O)CSc2nnc(C)n2C2CC2)cc1S(=O)(=O)N1CCOCC1,0,0,0,0,9.8,0,0
Cc1ccccc1CNC(=O)C1CCC(CNS(=O)(=O)c2cccc3cccnc23)CC1 (centres undefined),0,0,0,0,0,-,-
CCOc1ccc(-c2cc(N)n(S(=O)(=O)c3ccc(OC)c(OC)c3)n2)cc1,11,0,0,0,0,0,0
COc1cc(NS(=O)(=O)c2ccc(NC(=O)CN3C(=O)c4ccccc4C3=O)cc2)nc(OC)n1,0,0,0,0,12,0,0
CCCC1(CCC)NC(=O)N(CC(=O)Nc2ccc(Cl)c(S(=O)(=O)N3CCOCC3)c2)C1=O,0,0,0,0,11,0,0
O=C(O)CCN(Cc1ccccc1)S(=O)(=O)c1ccc(Cl)cc1F,0,0,0,0,9.6,0,0
COc1ccc(NC(=O)C(CCCCNC(=O)OC(C)(C)C)NC2(C(=O)NCCc3c[nH]c4ccccc34)CCCCC2)cc1 (centres undefined),0,0,0,0,0,-,-
CCC[C@H]1[C@@H](NS(=O)(=O)c2ccccc2[N+](=O)[O-])CC[C@@]23CCCN2C(=O)CCC[C@@H]13,0,0,0,0,0,-,-
Nc1ccc2nc(CCCO)[nH]c2c1,0,0,0,0,0,-,-
Cc1[nH]c2ccccc2c1N=Nc1cc(C(=O)O)cc(C(=O)O)c1,0,0,0,0,11.0,0,0
Cc1ccc(C)c(OCCCNCc2ccccc2)c1,0,0,0,0,15.3,0,0
O=C(CSc1nc2ccccc2n1Cc1ccccc1Cl)NN=C/C(Br)=C/c1ccccc1,0,0,0,0,0,-,-
O=C(NC(=S)Nc1cccc(Cl)c1N1CCCCC1)c1cccs1,0,0,0,0,0,-,-
Cc1ccc(OCC(=O)Nc2cccc(C)n2)c(C)c1,0,0,0,0,0,-,-
CCOc1ccc(/C=C/C(=O)Nc2ccc(OC)cc2[N+](=O)[O-])cc1,11,0,0,0,0,0,0
